Shown are actives, neighbours in structure and some others; about 2.3% of the full set was active somewhere.
EBNA-1 inh: blocks EBNA-1 binding to DNA; EBNA-1 DNA binding, fluorescence polarization; inhibition, % at 14.8 µM; actives 0.34% (n = 300,000); AID 1950; in the data active means inhibition above about 28%
ZTA DNA inh: ZTA (EBV) inhibition in EBNA-1 counter-screen | P03206 | ZTA-DNA binding, fluorescence polarization | AID 2234 | actives 0.15% (n = 320,000) | inhibition, % at 11 µM; in the data active means inhibition above about 33%
PP1 counter: counter-screen for PP5 inhibitors: inhibitors of human PP1-alpha. P62136. purified PP1alpha, OMFP fluorescence. inhibition, % at 6.7 µM. actives 0.9% (n = 320,000). AID 2235;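 active means inhibition above the mean inhibition of all tested compounds plus 3 SD, computed separately for each screening campaign, cut at about 15% in these data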
MsrA inhibitor: bovine MsrA inhibition. purified bovine MsrA, absorbance read-out. inhibition, % at 15.5 µM. actives 0.75% (n = 360,000). AID 651718; in the data active means inhibition above about 4.5%;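 further: 0% = vehicle wells with enzyme and 100% = reference inhibitor wells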
MsrA act: bovine methionine sulfoxide reductase A activation; purified bovine MsrA, absorbance read-out; activation, % at 10.6 µM; actives 0.3% (n = 360,000); AID 602163; in the data active means activation above about 7.5%;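 further: 0% = vehicle and 100% = reference activator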
PP5 inh: blocks human protein phosphatase 5 activity; P53041; purified PP5c, OMFP substrate fluorescence; inhibition, % at 6.7 µM; actives 0.18% (n = 320,000); AID 1987;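 active means inhibition above the campaign's mean inhibition across all tested compounds plus 3 SD, cut at about 9.5% in these data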;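 further: 0% = DMSO only and 100% = 100 µM cantharidin control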
Target sequence (P53041 whole entry, looked up): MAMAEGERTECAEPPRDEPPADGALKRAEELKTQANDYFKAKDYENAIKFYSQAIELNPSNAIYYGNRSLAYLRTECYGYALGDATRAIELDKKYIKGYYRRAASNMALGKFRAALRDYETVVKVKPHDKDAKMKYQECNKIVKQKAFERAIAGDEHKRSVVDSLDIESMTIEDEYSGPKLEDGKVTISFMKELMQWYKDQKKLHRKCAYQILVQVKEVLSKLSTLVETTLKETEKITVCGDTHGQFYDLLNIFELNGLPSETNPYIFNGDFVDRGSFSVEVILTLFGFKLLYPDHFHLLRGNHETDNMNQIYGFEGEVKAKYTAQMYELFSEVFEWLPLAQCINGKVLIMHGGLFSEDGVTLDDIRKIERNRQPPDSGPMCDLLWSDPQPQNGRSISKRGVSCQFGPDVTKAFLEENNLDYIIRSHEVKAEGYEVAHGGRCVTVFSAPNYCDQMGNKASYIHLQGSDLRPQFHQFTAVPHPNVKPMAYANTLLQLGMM
PP1 confirm: confirmation of human PP1 phosphatase inhibitors | shares compounds with PP1 counter | purified PP1alpha, OMFP substrate fluorescence | inhibition, % at 6.7 µM | actives 52% (n = 1,900) | AID 2358;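 active means mean PP1 inhibition above a set limit taken from the earlier primary screen, cut at about 15% in these data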
PP5 counter: counter-screen for PP1 inhibitors: human PP5 phosphatase inhibition; shares compounds with PP1 counter; purified PP5c, OMFP fluorescence; inhibition, % at 6.7 µM; actives 4% (n = 1,900);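 active means mean PP5 inhibition over triplicate wells above about 9.5% taken from the earlier PP1 screen, limit read from the data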
Active calls of the source: *; · = not tested or not shown.

SMILES	EBNA-1 inh	ZTA DNA inh	PP1 counter	MsrA inhibitor	MsrA act	PP5 inh	PP1 confirm	PP5 counter
COc1ccc(CCCNC(=O)C2Cc3c(-c4cccc(C(C)=O)c4)ccnc3O2)cc1 (stereo unspecified)	·	·	·	0	-11	·	·	·
Cc1cccc(NC(=O)c2cc(=O)[nH]c3ccccc23)c1	0	-2	0	1	-2	0	·	·
O=C(O)C1Nc2c(O)cc(Cl)c([N+](=O)[O-])c2C2C=CCC12 (stereo unspecified)	58*	90*	42*	4	-7	1	6	-3
O=C1C=C(/C=C/c2ccccc2)C[C@@H](c2ccc(F)cc2)C1	·	-2	7	2	-3	2	·	·
O=C(CSc1n[nH]c(-c2ccc(Br)cc2)n1)N1CCOCC1	·	·	·	0	-14	·	·	·
COc1ccc(C(=O)Nc2ccc(N3CCCC3)cc2)cc1	-7	-13	29*	2	-1	5	-7	-5
CCOC(=O)c1cnc(-n2nc(C)cc2C)nc1NC1CCCC1	-11	0	22*	0	-2	2	27*	1
CCOC(=O)c1ccc(CNC(=O)CSc2nnc(-c3ccncc3)o2)cc1	-2	13	-3	1	-11	2	·	·
COc1ccc(NC(=O)C2C3CCC(O3)C2C(=O)O)c(C)c1 (stereo unspecified)	-2	1	62*	-1	-4	65*	12	27*
CCOc1ccc(S(=O)(=O)n2cc(-c3ccc(F)cc3)c(N)n2)cc1	2	-4	2	-1	-4	4	·	·
Cc1[nH]nc(C(=O)NN=Cc2ccccc2Cl)c1N=NN(C)C	·	·	·	0	-3	·	·	·
O=C(O)c1ccc(COc2ccccc2/C=C2/NC(=O)N(c3cccc(Cl)c3)C2=O)cc1	18	3	38*	1	-9	1	35*	2
N#Cc1ccc(C23CC4(C2)[C@H](CN(Cc2cccnc2)[C@@H]4c2ccccc2)C3c2ccccc2)cc1 (stereo partly specified)	1	-9	20*	-1	-3	2	17*	-2
c1ccc(COc2ccc(-c3sc(Nc4ccccc4)n[n+]3-c3ccccc3)cc2)cc1	3	0	20*	·	·	5	5	-1
CC(CN1C(C)CCCC1C)OC(=O)c1cccc(Br)c1 (stereo unspecified)	-8	0	2	0	-1	3	·	·
CN(C)Cc1c(C(C)(C)O)[nH]c2ccccc12	·	·	·	0	·	·	·	·
O=C(c1ccccc1)c1ccc2nc(-c3ccc(NC(=O)c4ccccc4F)cc3)[nH]c2c1	6	1	8	3	1	1	·	·
CCCCC1=CC2=CC(=O)C(C)(OC(=O)CC)C(=O)C2=CN1CCc1c[nH]c2ccccc12 (stereo unspecified)	-17	-11	20*	0	-6	1	3	8
Cc1cc(/C=N/n2cnnc2)c(C)n1-c1ccc(OCc2ccc(F)cc2)cc1	7	-3	19*	0	-2	2	10	1
COc1ccc(S(=O)(=O)Cc2ccc(C(=O)NCC(OC)OC)o2)cc1	-18	0	-5	0	-1	-1	·	·
Cc1cc2c(C)nc(N/N=C/c3ccc([N+](=O)[O-])cc3)nc2o1	-6	19	18*	0	-6	2	33*	-3
O=C(COc1ccc([N+](=O)[O-])cc1)Nc1ccc(C(=O)Nc2ccccc2C(=O)O)cc1	5	1	2	0	-5	0	·	·
Cc1ccc2ccccc2[n+]1CCCS(=O)(=O)[O-]	4	1	-2	0	-12	1	·	·
COc1cccc(C2c3c(-c4cc(Cl)c(C)cc4O)n[nH]c3C(=O)N2Cc2cccnc2)c1 (stereo unspecified)	-11	4	19*	-1	0	8	12	-1
S=c1[nH]nc(-c2cc(-c3ccccc3)n[nH]2)n1/N=C/C=C/c1ccccc1	6	21	23*	0	0	5	17*	0
SMILES	EBNA-1 inh	ZTA DNA inh	PP1 counter	MsrA inhibitor	MsrA act	PP5 inh	PP1 confirm	PP5 counter
O=C(Nc1nnc(C2CC2)o1)c1ccc(S(=O)(=O)N2CCCCC2)cc1	10	17	20*	0	-2	1	8	0
Cc1[nH]c2c(C)cccc2c1CC(=O)O	0	5	-2	0	-4	0	·	·
COc1cc(C(=O)OC(C)c2ccc(F)cc2)ccc1OCC(=O)N1CCOCC1 (stereo unspecified)	·	-3	2	0	-1	1	·	·
Oc1ccc(/C=N/Nc2ccc(Cl)nn2)c(O)c1O	2	-9	18*	3	-4	2	38*	-6
CC(=O)c1ccc(NC(=O)N[C@@H](CC(C)C)C(=O)O)cc1	-9	1	18*	1	3	-3	-4	-1
Cc1ccc(NC(=O)CCC(=O)OCC(=O)c2ccc(-c3ccccc3)cc2)cc1	9	14	29*	0	-2	-1	21*	-3
O=C(CN(c1ccccc1Cl)S(=O)(=O)c1ccccc1)N/N=C/c1ccccc1C(=O)O	-3	15	1	0	-6	0	·	·
COc1ccc(CCN2CCC(CN3C(=S)NC[C@@H]3Cc3ccccc3)CC2)cc1OC	·	·	·	-1	·	·	·	·
Cc1ccccc1NC(=O)CN1C(=O)N/C(=C\c2ccccc2OCc2ccc(C(=O)O)cc2)C1=O	-11	4	18*	4	2	3	16*	-7
O=C(CNS(=O)(=O)c1ccc(Br)cc1Cl)OCC(=O)c1ccc[nH]1	3	-1	35*	0	-4	0	1	-5
Cc1cc(C)cc(OCC(=O)Nc2ccc(N3CCCC3)cc2)c1	-12	12	19*	·	-1	0	-9	-2
FC(F)(F)c1ccc(C2[C@H]3CN(Cc4cccnc4)[C@H](c4ccccc4)C34CC2(c2cccnc2)C4)cc1 (stereo partly specified)	2	7	19*	1	0	5	7	-1
Cc1[nH]c2ccccc2c1CC(=O)Nc1ccc(Nc2cccnc2)c(-c2ccc(OC(F)(F)F)cc2)c1	·	·	·	2	·	·	·	·
CCS(=O)(=O)n1nc(-c2ccc(Cl)cc2)nc1SCc1ccccc1	4	-1	6	·	·	5	·	·

Screens as filed in PubChem BioAssay.
